In the library only some 27% were active in any assay of this set; here they are far more common.
CYP2C19 act: human CYP2C19 activators, primary screen, biochemical, luminescence. 96,000 tested, under 10 active. AID 1025, 2008. activation factor at 5 µM. recombinant CYP2C19, luciferin-H EGE luminescence; hits give high values; 0 = fully inhibited enzyme, 1 = untreated enzyme;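 active means activation factor of at least 2 at 5 µM in the primary screen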;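 further: 0 = wells with 2.5 mM tranylcypromine and 1 = vehicle-only wells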
sEH inh: soluble epoxide hydrolase inhibitors, primary screen, biochemical, human sEH | recombinant human sEH enzymatic activity assay | AID 707, 2007 | actives 0.34% (n = 91,000) | inhibition, % at 2 µM | Bifunctional epoxide hydrolase 2 (Homo sapiens), P34913; in the data active means inhibition above about 80%
Target sequence (P34913 whole entry, looked up): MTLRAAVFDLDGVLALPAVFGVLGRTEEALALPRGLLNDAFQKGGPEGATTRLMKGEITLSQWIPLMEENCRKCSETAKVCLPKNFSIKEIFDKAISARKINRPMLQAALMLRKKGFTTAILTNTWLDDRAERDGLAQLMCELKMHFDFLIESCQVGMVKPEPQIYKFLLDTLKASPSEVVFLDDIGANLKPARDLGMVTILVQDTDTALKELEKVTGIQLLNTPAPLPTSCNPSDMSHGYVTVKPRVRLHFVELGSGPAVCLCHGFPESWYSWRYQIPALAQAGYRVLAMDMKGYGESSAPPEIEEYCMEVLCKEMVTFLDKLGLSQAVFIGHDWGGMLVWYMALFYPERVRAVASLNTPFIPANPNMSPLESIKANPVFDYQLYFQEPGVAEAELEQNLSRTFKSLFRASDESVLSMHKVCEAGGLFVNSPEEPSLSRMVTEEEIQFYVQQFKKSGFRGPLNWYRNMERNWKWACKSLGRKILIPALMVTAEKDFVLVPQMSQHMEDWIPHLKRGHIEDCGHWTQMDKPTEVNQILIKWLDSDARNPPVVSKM
sEH activator: soluble epoxide hydrolase activators, primary screen, biochemical, human sEH; Bifunctional epoxide hydrolase 2 (Homo sapiens), P34913; purified human sEH enzymatic activity, activator screen; activation, % at 2 µM; actives 0.04% (n = 91,000); in the data active means activation above about 37%
CYP2C9 activ: human CYP2C9 activators, primary screen, biochemical, luminescence; actives 1.4% (n = 96,000); activation factor at 5 µM; recombinant CYP2C9, luciferin-H conversion; hits give high values; factor 1 = untreated enzyme, 0 = blocked; AID 1024, 2008; Cytochrome P450 2C9 (Homo sapiens), P11712;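 active means activation factor of 2 or more for CYP2C9 at a 5 µM dose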;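 further: 0 = sulfaphenazole-blocked wells and 1 = vehicle-only wells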
CYP2C19 inh: blockers of cytochrome P450 2C19 activity – biochemical, luminescence, ADME assay, primary screen | AID 778, 2007 | P33261 | inhibition, % at 5 µM | actives 21% (n = 96,000) | CYP2C19 Supersomes, luciferin-H EGE luminescence, 30 min;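 active means CYP2C19 inhibition above a set limit at 5 µM in the primary screen, cut at about 50% in these data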;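 further: plate controls were negative control wells for no effect and 2.5 mM tranylcypromine positive control for full effect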
CYP2C9 inhib: blockers of cytochrome P450 2C9 activity – biochemical, luminescence, ADME assay, primary screen; P11712; CYP2C9 Supersomes, luciferin-H conversion; inhibition, % at 5 µM; actives 20% (n = 96,000); AID 777, 2007;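 active means blocking of liver enzyme CYP2C9 beyond about 50% at 5 µM, limit read from the data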
An asterisk follows results filed as active.

`COc1c(Cl)ccc(Cl)c1C(=O)OCC(=O)O` gave CYP2C19 act 0.9, CYP2C9 activ 1, CYP2C19 inh 9 and CYP2C9 inhib 0.
O=C(Nc1ccccc1)N1CC=C(c2ccc(F)cc2)CC1 was read as CYP2C19 act 0.4, sEH inh 26, sEH activator -22, CYP2C9 activ 0.7, CYP2C19 inh 56* and CYP2C9 inhib 30.
Screening COc1ccc2[nH]c(=O)c(CN(Cc3cccnc3)C(=O)Nc3ccccc3)cc2c1 returned CYP2C19 act 0.1, CYP2C9 activ 0.1, CYP2C19 inh 88* and CYP2C9 inhib 88*.
Screening CCCC(C(=O)O)N1C(=O)/C(=C2\C(=O)N(C)c3ccccc32)SC1=S (stereo not given) returned CYP2C19 act 0.9, CYP2C9 activ 0.3, CYP2C19 inh 6 and CYP2C9 inhib 68*.
Screening O=C(Oc1c(CN2CCOCC2)cc(Cl)c2cccnc12)c1ccc(F)cc1 returned CYP2C19 act 0.7, sEH inh -4, sEH activator 7, CYP2C9 activ 0.4, CYP2C19 inh 34 and CYP2C9 inhib 62*.
Screening O=C(NCCCCCCNC(=O)C1CCCC1)C1CCCC1 returned sEH inh 13 and sEH activator -11.
CCCCNS(=O)(=O)c1ccc2nc(SCC(=O)N3CC(C)OC(C)C3)[nH]c2c1 (stereo not given) was read as CYP2C19 act 0.6, sEH inh 21, sEH activator -22, CYP2C9 activ 0.4, CYP2C19 inh 42 and CYP2C9 inhib 55*.
For O=C1Nc2ccccc2C(O)(C(=O)NCc2ccco2)N1c1ccc(Cl)c(Cl)c1 (stereo not given) the results were CYP2C19 act 0.8, sEH inh -5, sEH activator 7, CYP2C9 activ 0.8, CYP2C19 inh 17 and CYP2C9 inhib 22.
`CN(C)c1ccc(C2C=C(c3ccc(Cl)cc3OC(F)F)Nc3ncnn32)cc1` (stereo not given) gave CYP2C19 act 0, CYP2C9 activ 0.1, CYP2C19 inh 99* and CYP2C9 inhib 94*.
COc1cc(Cl)c(S(=O)(=O)NCCCN2CCOCC2)cc1Cl was read as CYP2C19 act 0.5, sEH inh -5, sEH activator 4, CYP2C9 activ 1.9, CYP2C19 inh 46 and CYP2C9 inhib -90.
Screening COc1cccc(Cn2cnc3c(NS(=O)(=O)c4ccc(Cl)cc4Cl)c(C)c(C)cc32)c1 returned CYP2C19 act 0.7, sEH inh -6, sEH activator 8, CYP2C9 activ 0.6, CYP2C19 inh 35 and CYP2C9 inhib 40.
For CCc1nc2oc3ccccc3c(=O)c2c(=O)n1-c1ccccc1 the results were CYP2C19 act 0.9, sEH inh 2, sEH activator -1, CYP2C9 activ 1.3, CYP2C19 inh 10 and CYP2C9 inhib -28.
C=COCCNC(=O)Nc1ccc(Cl)cc1Cl was read as CYP2C19 act 0.9, sEH inh 10, sEH activator -6, CYP2C9 activ 0.9, CYP2C19 inh 10 and CYP2C9 inhib 9.
CCCCC(CC)C(=O)Nc1ccccc1C(=O)NC(C)C (stereo not given) was read as CYP2C19 act 0.9, sEH inh -14, sEH activator 16, CYP2C9 activ 0.6, CYP2C19 inh 10 and CYP2C9 inhib 41.
`Cn1cccc1Cc1nnc(SCC(=O)NC2CCCCC2)n1CCc1ccccc1` gave CYP2C19 act 0.6, CYP2C9 activ 0.6, CYP2C19 inh 44 and CYP2C9 inhib 42.
For COc1ccc(NC2CS(=O)(=O)CC2NCc2ccco2)cc1 (stereo not given) the results were CYP2C19 act 0.1, CYP2C9 activ 1, CYP2C19 inh 89* and CYP2C9 inhib 0.
For COc1cc(C)nc(NC(=O)COc2ccc(Cl)cc2C)n1 the results were CYP2C19 act 0.7, sEH inh -13, sEH activator 13, CYP2C9 activ 1, CYP2C19 inh 34 and CYP2C9 inhib -3.
`COc1cccc(C2C(C(=O)c3cccs3)=C(O)C(=O)N2c2cc(C)on2)c1` (stereo not given) gave CYP2C19 act 0.8, CYP2C9 activ 0.4, CYP2C19 inh 18 and CYP2C9 inhib 58*.
CCCCOc1ccc(C(=O)N/C(=C\c2ccc(OC)cc2)C(=O)OCc2ccco2)cc1 was read as CYP2C19 act 0.6, sEH inh 16, sEH activator -14, CYP2C9 activ 0.3, CYP2C19 inh 38 and CYP2C9 inhib 65*.
`O=c1c2ccccc2c(-c2ccccc2)nn1-c1ccc(Cl)c(Cl)c1` gave CYP2C19 act 0.6, sEH inh -2, sEH activator 0, CYP2C9 activ 0.8, CYP2C19 inh 43 and CYP2C9 inhib 20.
For CCCCCn1c(=O)c(C(=O)OCC)c(O)c2ccccc21 the results were CYP2C19 act 1, CYP2C9 activ 1, CYP2C19 inh -4 and CYP2C9 inhib 4.
Screening CCc1nnc(NC(=O)CSc2nnc3scc(-c4ccc(C)cc4)n23)s1 returned sEH inh -5 and sEH activator 7.
For CCC(=O)N(CCC(Cc1ccccc1)c1ccc2c(c1)OCO2)Cc1ccccc1F (stereo not given) the results were CYP2C19 act 0, sEH inh 1, sEH activator 0, CYP2C9 activ 0, CYP2C19 inh 96* and CYP2C9 inhib 96*.
For CC(=O)NCCn1c(SCC(=O)OCc2ccccc2)nc2ccccc2c1=O the results were CYP2C19 act 0.1, sEH inh -2, sEH activator 2, CYP2C9 activ 0.5, CYP2C19 inh 86* and CYP2C9 inhib 52*.
`CCCCS(=O)(=O)NC1=NCN(C2CCN(Cc3ccccc3)CC2)CN1` gave sEH inh 9 and sEH activator -4.
Screening CCCN(CCC)CCCOC(=O)c1ccc(Cl)cc1Cl returned CYP2C19 act 0.9, sEH inh 7, sEH activator -6, CYP2C9 activ 0.9, CYP2C19 inh 11 and CYP2C9 inhib 9.
`COc1ccccc1N1CCN(C(=O)CSc2nnc(NC(=O)C3CC3)s2)CC1` gave CYP2C19 act 0.7, CYP2C9 activ 0.2, CYP2C19 inh 33 and CYP2C9 inhib 82*.
For COc1ccc(-c2cc(C(F)(F)F)nc(SCCC(=O)N3CCOCC3)n2)cc1 the results were CYP2C19 act 1, sEH inh 2, sEH activator -4, CYP2C9 activ 0.9, CYP2C19 inh 2 and CYP2C9 inhib 14.

Assay outcomes (PubChem BioAssay)
